Source: PubChem BioAssay
mcGAS MS inh – inhibitors of Mus musculus cyclic GMP-AMP synthase, initial high-throughput assay, cell-free, RapidFire MS. recombinant mouse cGAS, cGAMP by RapidFire MS. inhibition, % at 12.5 µM. Q8C6L5. hit rate 0.18% among 130,000;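 active means inhibition of cGAS enzyme activity at or above 60%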;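 further: enzyme stimulated by 45 bp dsDNA with ATP and GTP substrates; cGAMP share of summed cGAMP plus half ATP and half GTP signals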
Target sequence (Q8C6L5 whole entry, looked up): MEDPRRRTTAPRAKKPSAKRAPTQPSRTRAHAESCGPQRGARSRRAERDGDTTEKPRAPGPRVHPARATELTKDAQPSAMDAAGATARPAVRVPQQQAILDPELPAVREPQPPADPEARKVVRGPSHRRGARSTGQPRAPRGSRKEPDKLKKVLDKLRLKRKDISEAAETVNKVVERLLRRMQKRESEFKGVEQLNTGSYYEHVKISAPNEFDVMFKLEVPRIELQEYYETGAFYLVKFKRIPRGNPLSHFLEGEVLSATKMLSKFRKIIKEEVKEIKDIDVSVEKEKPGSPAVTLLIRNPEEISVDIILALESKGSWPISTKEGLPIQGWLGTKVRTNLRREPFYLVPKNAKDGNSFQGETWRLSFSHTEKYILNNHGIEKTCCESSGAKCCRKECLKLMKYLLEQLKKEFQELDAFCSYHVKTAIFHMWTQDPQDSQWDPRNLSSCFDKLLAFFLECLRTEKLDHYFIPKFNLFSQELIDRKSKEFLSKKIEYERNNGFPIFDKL
The depositor's hits bear a star; ! = not active in a repeat. Shown is part of a subset that was picked to be rich in hits.

Screening O=C(O)C1CSC(c2cc(Br)ccc2O)N1 (stereo not drawn) returned mcGAS MS inh -2.5.
Screening Cc1nc2nc(C)c(Br)c(=O)n2[nH]1 returned mcGAS MS inh 68.8*.
For C=C(Cl)CSc1nc2cc(S(N)(=O)=O)ccc2n1CCC the results were mcGAS MS inh 0.1.
For OC[C@H]1O[C@@H](Oc2ccc(O)cc2)[C@H](O)[C@@H](O)[C@@H]1O the results were mcGAS MS inh -10.0.
For COc1cccc(-c2nc(-c3c[nH]c4ccccc34)cs2)c1OC the results were mcGAS MS inh -1.7.
COc1ccccc1OCCN(C)CCNC(=O)OC(C)(C)C was read as mcGAS MS inh -26.3.
For COCCNS(=O)(=O)c1cccc(C(=O)N2CC(C)CC2C)c1 (stereo not drawn) the results were mcGAS MS inh -10.3.
`COc1ccc(CNc2ncn[nH]2)cc1OC` gave mcGAS MS inh -1.9.
Screening Cc1cc(C)c(C(=O)O)c(=O)[nH]1 returned mcGAS MS inh -3.7.
`CCCOc1c(Cl)cc(C(=O)N2CCC(CN3CCOCC3)C2)cc1OC` (stereo not drawn) gave mcGAS MS inh -0.7.
`CCN1C(=Cc2ccc3cc(C)ccc3[n+]2CC)Sc2ccccc21` gave mcGAS MS inh 10.9.
For COc1cccc(-c2ccc3c(c2)N(Cc2ccc4c(c2)OCO4)C(=O)C(C)S3)c1 (stereo not drawn) the results were mcGAS MS inh -12.1.
`O=C1OC(c2ccc(F)cc2)=NC1=Cc1ccc(N2CCOCC2)s1` gave mcGAS MS inh 1.4.
`COC(=O)c1nc2n(n1)-c1ccccc1S(=O)(=O)N2` gave mcGAS MS inh 91.3*.
CN(C1CCCCC1)S(=O)(=O)c1ccc(SC2CCOC2=O)nc1 (stereo not drawn) was read as mcGAS MS inh -3.5.
`S=c1n(CN2CCCC2)nc(C2COc3ccccc3O2)n1-c1ccccc1` (stereo not drawn) gave mcGAS MS inh -1.9.
Screening Cc1cc(C)n2c(SCC(=O)NCCOc3ccccc3)nnc2n1 returned mcGAS MS inh -1.1.
For CSC1(CNc2ccc(Br)cn2)CCOCC1 the results were mcGAS MS inh 70.5*.
CCN(C)C(C(=O)Nc1ccn(Cc2ccncc2)n1)c1ccccc1 (stereo not drawn) was read as mcGAS MS inh -14.9.
COCC1(C(=O)N2CC=C(n3c(=O)[nH]c4ccccc43)CC2)CCC1 was read as mcGAS MS inh -11.4.
For O=C(NCCN1CCCCC1)c1cc(N2CCCN3CCC[C@H]3C2)ccn1 the results were mcGAS MS inh 78.0*.
CCOC(=O)C=C1SCC(=O)N1CC(=O)OCC was read as mcGAS MS inh -7.8.
C=CCN=Cc1c(C(F)(F)F)[nH]n(-c2nc3ccccc3s2)c1=O was read as mcGAS MS inh -15.1.
`Cc1cccc(C(=O)N2CCCC(CO)(Cc3ccccc3C)C2)n1` (stereo not drawn) gave mcGAS MS inh -8.7.
`CC1C(=O)N(CN2CCCN(Cc3ccc(C#N)cc3)CC2)C(=O)N1c1ccccc1` (stereo not drawn) gave mcGAS MS inh -9.9.
For Cc1coc(-c2ccc(C)c(NC(=O)c3cccc(NS(C)(=O)=O)c3)c2)n1 the results were mcGAS MS inh -8.6.
`N#Cc1c(C2CCOC2)cc(-c2ccc(O)cc2)nc1N` (stereo not drawn) gave mcGAS MS inh -14.1.
Cc1c(Cc2ccc(Cl)cc2)c(=O)n2c([nH]c3ccccc32)c1C#N was read as mcGAS MS inh -2.1.
Cn1ccnc1CN1CCCC(CCNS(C)(=O)=O)C1 (stereo not drawn) was read as mcGAS MS inh -4.3.
For CSc1ccc(C2NC(C(=O)O)CS2)cc1 (stereo not drawn) the results were mcGAS MS inh -3.8.
`COc1ccc(Cl)cc1CN1C(=O)CON=C1c1ncccc1C` gave mcGAS MS inh -2.0.
For CCN1C(=CC=Cc2sc3ccccc3[n+]2CC)Sc2ccccc21 the results were mcGAS MS inh 70.3*.
Screening Cc1ccc(C)c(C(C)CNC(=O)c2cnccn2)c1 (stereo not drawn) returned mcGAS MS inh -3.5.
C[n+]1c2cc(N)ccc2cc2ccc(N)cc21 was read as mcGAS MS inh 98.9*!.
`CCn1c(=O)c2c(nc3n(-c4ccc(C(F)(F)F)cc4)c(C)c(C)n23)n(C)c1=O` gave mcGAS MS inh -7.8.
For O=C(c1ncn[nH]1)N1CCN(c2nccc(CCC(F)(F)F)n2)CC1 the results were mcGAS MS inh -0.2.
Cc1ccc(-c2nc(C=Nc3cccc(C)c3)c(O)o2)cc1 was read as mcGAS MS inh -13.9.
`Cc1cc(C=C2C(=O)NC(=S)NC2=O)c(C)n1CC(F)(F)F` gave mcGAS MS inh 74.3*.
For Cc1oc2ccccc2c1C#N the results were mcGAS MS inh -7.4.
For COCCNc1ncc2c(n1)c(=O)c(C#N)c1[nH]c3ccc(Br)cc3c(=O)n12 the results were mcGAS MS inh 24.7.
Screening O=c1c(O)c(-c2ccc(O)c(O)c2)oc2c(O[C@@H]3O[C@H](CO)[C@H](O)[C@@H](O)[C@H]3O)c(O)cc(O)c12 returned mcGAS MS inh 1.0.
Screening CCCCCCCCCCCCCCCC[N+](C)(C)C returned mcGAS MS inh 98.1*!.
Cc1cc2nc(N(Cc3cccnc3)C(=O)c3cc(C)n(C)n3)sc2cc1C was read as mcGAS MS inh -2.5.
`COC(C)c1noc(CN2CCCN(CC(=O)N(C)c3ccccc3)CC2)n1` (stereo not drawn) gave mcGAS MS inh -0.9.
Screening Cn1ccsc1=NC(=O)c1ccc(NC(=O)OC(C)(C)C)cc1 returned mcGAS MS inh -14.1.
Cc1cc(NCc2ccc(Cl)cc2)n(C2CCS(=O)(=O)C2)n1 (stereo not drawn) was read as mcGAS MS inh -20.8.
Screening CC(C)CCNC(=O)NC(=O)CSc1nnc(C2CC2)n1C returned mcGAS MS inh -6.3.
COc1ccc(CNc2c[nH]c(=O)cc2C)cc1OCCCC#N was read as mcGAS MS inh 83.1*.
Screening CS(=O)(=O)c1ncc2c(n1)c(=O)c(C#N)c1[nH]c3ccccc3c(=O)n12 returned mcGAS MS inh 67.4*.
CC(C)CC1(C(=O)NC2CCOc3ccccc32)CCCC1 (stereo not drawn) was read as mcGAS MS inh -7.2.
For N#Cc1c(N)nc2c(c1N)C(Sc1ccccc1)c1ccc(O)cc1O2 (stereo not drawn) the results were mcGAS MS inh 86.7*.
Screening CC(C)C(C)NC(=O)c1ccc2c(c1)S(=O)(=O)Nc1ncnn1-2 (stereo not drawn) returned mcGAS MS inh 1.6.
`Cc1cc(=O)oc2c(-c3cc(-c4cccs4)nc(N)n3)c(O)ccc12` gave mcGAS MS inh -5.8.
CC1(C)CC(OC(=O)c2ccncc2)CC(C)(C)N1O was read as mcGAS MS inh 6.1.
COCCCNC(=O)C=Cc1csc(-c2ccc(OC)cc2)n1 was read as mcGAS MS inh -1.8.
Screening CCOC(=O)Oc1cc2oc(=O)sc2cc1Br returned mcGAS MS inh 74.3*.
